From PubChem BioAssay come the findings set out here.

A short description of assay [1]: viability loss in pontine glioma line – cell-based, SU-DIPG-XVII, MIPE5.0, CellTiter-Glo, qHTS, dose response (AID 1347060).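 For AC50: cells exposed to compound for 48 hours before viability readout.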 The conditions noted are these: CellTiter-Glo ATP luminescence.
Assay [2] in a line: viability loss in pontine glioma line – cell-based, SU-DIPG-XIII, MIPE4.0, CellTiter-Glo, qHTS, dose response (AID 1347061; cut-off not given, nearly all actives have AC50 up to about 37 µM;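 note: cells exposed to compound for 48 hours before readout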). The conditions noted are these: CellTiter-Glo ATP luminescence. (In general: In ATP-based viability assays light output follows the ATP content of the culture.)
Assay [3] can be described thus: viability loss in pontine glioma line – cell-based, SU-DIPG-XIII, MIPE5.0, CellTiter-Glo, qHTS, dose response (AID 1347064; cut-off not given, nearly all actives have AC50 up to about 23 µM;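 for AC50: cells exposed to compound for 48 hours before the viability read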). The following applies: CellTiter-Glo ATP luminescence.
The nature of assay [4]: viability loss in pontine glioma line – cell-based, SU-DIPG-XXV, MIPE5.0, CellTiter-Glo, qHTS, dose response (AID 1347065).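 Note: cells exposed to compound for 48 hours before ATP readout.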 The following applies: CellTiter-Glo ATP luminescence.
Assay [5] in a line: growth inhibition of DIPG cells – cell-based, MIPE4.0 library, CellTiter-Glo luminescence, qHTS (AID 1347066; cut-off not given, nearly all actives have AC50 up to about 30 µM;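 note: cells exposed to compound for 48 hours before readout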). The following applies: SU-DIPG-VI viability, CellTiter-Glo ATP luminescence.
Assay [6] is described as follows: JHH-DIPG-1 glioma cell viability, MIPE5.0 library, CellTiter-Glo luminescence, qHTS (AID 1347067).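 Note: cells exposed to compound for 48 hours before readout.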 The conditions noted are these: JHH-DIPG-1 glioma viability, CellTiter-Glo ATP luminescence.
Assay [7] is described as follows: growth inhibition of DIPG cells – cell-based, MIPE5.0 library, qHTS (AID 1347068; cut-off not given, nearly all actives have IC50 up to about 30 µM;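 for IC50: cells exposed to compound for 48 hours before viability readout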). The conditions noted are these: SU-DIPG-XXV viability. A general note: qHTS replaces the single test concentration by a dilution series.
Assay [8] in a line: viability loss in pontine glioma line – cell-based, SU-DIPG-IV, MIPE4.0, CellTiter-Glo, qHTS, dose response (AID 1347063; cut-off not given, nearly all actives have AC50 up to about 30 µM;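 note: compound exposure lasted 48 hours before the viability readout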). The conditions noted are these: CellTiter-Glo ATP luminescence.
Assay [9] is described as follows: compounds altering HSF1 focus formation in cells – imaging, Selleck Cancer Library (AID 1347162; in the data active = plate-normalised HSF1 focus index below about 0.46). The following applies: human cells, HSF1 nuclear foci imaging, at 10 µM; SSMD: measured here: HSF1 foci SSMD mean; cell count: measured here: cell number; plate-normalised HSF1 focus index: stronger effect = lower value.
Assay [10] can be described thus: viability loss with induced miR-34 in A549 – imaging, A549 dox-inducible miR-34, nuclei and caspase counts, primary screen (AID 1347080;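 active = compounds whose cell count with miR-34 switched on is under 0.7 times the count with it off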). The following applies: A549 miR-34 inducible, Hoechst nuclei count, 48 h.
Assay [11] can be described thus: MELAS cybrid and Rieske KO viability enhancers – cell-based, MELAS cybrids, Rieske KO mouse fibroblasts, CellTiter-Glo, primary screen (AID 1508586;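 active = mean z-score across replicates of 1.96 or higher in either the MELAS or the Rieske mutant cell line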;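 note: z relative to plate mean and SD of compound and empty wells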). The conditions noted are these: low glucose.
Where [12] appears, read: stronger effect = lower value, cell number ratio, induced over uninduced.
The mark [13] stands for this setting: measured here: relative caspase fold change +Dox/-Dox.
The mark [14] stands for this setting: measured here: total cells with miR-34 induction, stronger effect = lower value.
Setting [15] is: measured here: total cells without miR-34 induction.
Setting [16] is: MELAS cybrid survival, CellTiter-Glo 48 h, stronger effect = higher value.
Setting [17] is: Rieske KO mouse fibroblast survival, CellTiter-Glo 72 h.

Inconclusive results are not listed. The source made the active and inactive calls. Unless noted, no cut-off is given here; in the data, nearly all actives have AC50 up to about 26 µM.

For `CC#CCn1c(N2CCC[C@@H](N)C2)nc2c1c(=O)n(Cc1nc(C)c3ccccc3n1)c(=O)n2C`, the call in [1], in [2], in assay [3], in assay [4], in assay [5] and in assay [6] was inactive. The molecule was classed as inactive in [7].

What is called AC50 is the concentration giving half of the maximal activity seen. The term IC50 denotes the point on the concentration scale where inhibition reaches its midpoint. As to `CCc1cc(-c2n[nH]c(C)c2-c2ccc3c(c2)OCCO3)c(O)cc1O`, the AC50 is 18.6 µM (active) in assay [1]; 7.43 µM (active) in [2]; 2.64 µM (active) in assay [8]; 16.6 µM (active) in assay [4]; 20.9 µM (active) in [6]. In assay [7], the IC50 is 20.9 µM (active). For the same molecule, the SSMD in assay [9] was determined as 1.15. Besides, the cell count in assay [9] is 5920. In assay [9], the plate-normalised HSF1 focus index is 1.07 (inactive).

Consider `Cc1c[nH]c(/C=C2\C(=O)Nc3ccccc32)c1CCC(=O)O`, for which the half-maximal activity concentration (AC50) in assay [1] is 14.8 µM (active); in assay [2], 5.9 µM (active); in assay [4], 10.5 µM (active); in assay [6], 16.6 µM (active). Also, the outcome in assay [5] was inactive.

As for `CC1=C(C(=O)Nc2cc3cn[nH]c3cc2F)C(c2ccc(C(F)(F)F)cc2)CC(=O)N1` (stereo not drawn), the molecule was called inactive in assay [1], in assay [2], in assay [8], in assay [3], in assay [6] and in assay [7]. Also, the fold change is 1.03 (inactive) in assay [10] (setting [12]) and 0.78 in assay [10] (setting [13]). Besides, the cell count in [10] (setting [14]) is 5210; in assay [10] (setting [15]) it was 5040. For the same molecule, the z-score is -0.364 (inactive) in [11] (setting [16]) and 0.0194 in [11] (setting [17]).

On to `Nc1nc(=O)n([C@H]2C[C@H](O)[C@@H](CO)O2)cc1F`, for which the outcome in assay [1], in assay [2], in assay [8], in assay [4], in [5] and in assay [6] was inactive. In addition, the call in assay [7] was inactive.

As for `O=C(Nc1ccc(Oc2ccnc3[nH]ccc23)c(F)c1)c1cccn(-c2ccc(F)cc2)c1=O`, the result in assay [1], in assay [2], in assay [3], in assay [4], in assay [5] and in [6] was inactive. Also, the call in assay [7] was inactive.

Regarding `Cc1cc(C(=O)N2CCN(c3cccc(Cl)c3)CC2)n(-c2ccccc2)n1`, the AC50 is 7.42 µM (active) in assay [1] and 9.34 µM (active) in assay [4]. Also, the call in [2] and in assay [5] was inactive.

With `NC1=N[C@@]2(c3cc(NC(=O)c4ccc(F)cn4)ccc3F)COC[C@H]2CS1`, the molecule was classed as inactive in [1], in assay [2], in [4], in [5], in assay [6] and in assay [7].

`Cc1nc(C(=O)NCC(=O)O)c(O)c2ccc(Oc3ccccc3)cc12`: the outcome in assay [1], in assay [2], in assay [3], in [4], in [5] and in [6] was inactive. The result in assay [7] was inactive. Besides, the fold change was 0.947 (inactive) in assay [10] (setting [12]) and 0.804 in assay [10] (setting [13]). Moreover, the cell count in assay [10] (setting [14]) amounted to 6810; in [10] (setting [15]), 7190. The z-score in assay [11] (setting [16]) is -0.0779 (inactive); in assay [11] (setting [17]), 0.278.

In the case of `CN[C@@H](C)C(=O)N[C@H]1CCCC[C@H]2CC[C@@H](C(=O)N[C@@H](c3ccccc3)c3cn(CCCCc4ccc(CCCCn5cc([C@@H](NC(=O)[C@@H]6CC[C@@H]7CCCC[C@H](NC(=O)[C@H](C)NC)C(=O)N76)c6ccccc6)nn5)cc4)nn3)N2C1=O`, the molecule was classed as inactive in assay [1], in assay [2], in assay [3], in [5] and in assay [6].

As for `CCC(=O)N1CCN(c2ccc(-n3c(=O)ccc4cnc5ccc(-c6cnc7ccccc7c6)cc5c43)cc2C(F)(F)F)CC1`, the AC50 in assay [1] was 0.0456 µM (active); in assay [2], 1.32 µM (active); in assay [8], 0.0662 µM (active); in [3] it was 0.162 µM (active); in assay [4], 0.0811 µM (active). Also, in assay [9], the SSMD was 1.96. The same molecule returned a cell count in assay [9] of 7220. Besides, in [9], the plate-normalised HSF1 focus index was 1.1 (inactive).
